Assay [1] is described as follows: NCI Yeast Anticancer Drug Screen. Data for the rad50 strain (AID 155).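 Further: 0% = growth of vehicle-only cultures of the same strain.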 The settings on record: S. cerevisiae rad50 strain growth inhibition, stronger effect = higher value. In short, it runs like this: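 Vehicle-treated cultures provide the reference for the growth inhibition reported for compound-exposed, repair-deficient yeast.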
A short description of assay [2]: NCI Yeast Anticancer Drug Screen. Data for the mec2-1 strain (AID 157). Particulars: S. cerevisiae mec2-1 strain, stronger effect = higher value. In short, it runs like this: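 Yeast mec2-1 mutant treated with compound. Readout: growth inhibition vs vehicle controls.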
The nature of assay [3]: NCI Yeast Anticancer Drug Screen. Data for the sgs1 mgt1 strain (AID 161).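 Further: 0% = growth of cultures given vehicle only.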 The settings on record: S. cerevisiae sgs1 mgt1 strain, stronger effect = higher value. In short, it runs like this: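 Inhibition of yeast growth, normalised to vehicle-treated controls, is reported for a strain bearing genetic alterations in DNA damage repair.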
Assay [4] can be described thus: NCI Yeast Anticancer Drug Screen. Data for the cln2 rad14 strain (AID 165).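 Further: 0% = growth equal to vehicle treated cultures.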 The settings on record: S. cerevisiae cln2 rad14 strain, stronger effect = higher value. In short, it runs like this:
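cln2 rad14 yeast strain; compound exposure; growth inhibition read vs vehicle controls.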

Assay [5] is described as follows: NCI Yeast Anticancer Drug Screen. Data for the bub3 strain (AID 167). Particulars: S. cerevisiae bub3 mutant strain, stronger effect = higher value. In short, it runs like this:
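Mutant yeast screening strain plus compound; vehicle-treated cultures serve as the 0% inhibition reference.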

A short description of assay [6]: NCI Yeast Anticancer Drug Screen. Data for the mlh1 rad18 strain (AID 175). Particulars: S. cerevisiae mlh1 rad18 strain growth inhibition, stronger effect = higher value. In short, it runs like this:
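Yeast w/ defined DNA-repair lesions; compound exposure; growth vs vehicle controls → % inhibition.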

The mark [7] stands for this setting: at 5.0 µM (retest, dose inferred, filed as 0.5).
The mark [8] stands for this setting: at 50.0 µM (retest, dose inferred, filed as 5.0).

Where “and” joins values, the source holds several entries; their conditions need not be identical. Equal entries are not always repeated. About 79,000 compounds went through this panel and 15% of them were active in at least one assay; those are over-represented in the sample as a whole. The source holds several records for some structures; these can differ, active in one and inactive in another. Calls of active or inactive are those of the source. No stated cut-off is given here; in the data, active means growth inhibition above about 70%; inactive means the rest.

For `CN1CCCc2cc(/C=C\c3ccnc4ccccc34)ccc21`, the growth inhibition was -2% (inactive) in assay [1] (setting [7]); 94% (active) in assay [1] (setting [8]); 96% (active) in assay [1] (at 50.0 µM); -10% (inactive) in assay [2] (setting [7]); 97% (active) in assay [2] (setting [8]); 97.1% (active) in assay [2] (at 50.0 µM). Moreover, the growth inhibition in assay [3] (setting [7]) is -10% (inactive); in assay [3] (setting [8]), 96% (active); in assay [3] (at 50.0 µM), 98.3% (active); in assay [4] (setting [7]), -6% (inactive); in assay [4] (setting [8]), 94% (active); in assay [4] (at 50.0 µM), 93% (active). The growth inhibition in assay [5] (setting [7]) was -7% (inactive); in assay [5] (setting [8]), 94% (active); in assay [5] (at 50.0 µM) it was 96.8% (active); in assay [6] (setting [7]), -21% (inactive); in assay [6] (setting [8]), 96% (active); in assay [6] (at 50.0 µM) it was 97.4% (active).

In the case of `OCC(O)C(O)C(O)C(/C=N/Nc1ccccc1)=N/Nc1ccccc1` (centres undefined), the growth inhibition in assay [1] (setting [7]) was 2% (inactive); in assay [1] (setting [8]), -13% (inactive); in assay [1] (at 50.0 µM), 40.5% (inactive) and 21.7% (inactive) and 50.6% (inactive); in assay [2] (setting [7]), -2% (inactive); in assay [2] (setting [8]), -34% (inactive); in assay [2] (at 50.0 µM), -5.35% (inactive) and -4.3% (inactive) and 15.8% (inactive). Besides, the growth inhibition is 2% (inactive) in assay [3] (setting [7]); -9% (inactive) in assay [3] (setting [8]); 55.5% (inactive) and 27.6% (inactive) and 33% (inactive) in assay [3] (at 50.0 µM); 5% (inactive) in assay [4] (setting [7]); -12% (inactive) in assay [4] (setting [8]); 5.55% (inactive) and -6.8% (inactive) and -39.8% (inactive) in assay [4] (at 50.0 µM). Besides, the growth inhibition in assay [5] (setting [7]) was 5% (inactive); in assay [5] (setting [8]) it was 8% (inactive); in assay [5] (at 50.0 µM) it was -12.9% (inactive) and -5.05% (inactive) and -1.05% (inactive); in assay [6] (setting [7]), 20% (inactive); in assay [6] (setting [8]) it was 0% (inactive); in assay [6] (at 50.0 µM) it was 24.9% (inactive) and 21.1% (inactive) and 48.2% (inactive).

As for `O=S(c1cc(Cl)cc(Cl)c1O)c1cc(Cl)cc(Cl)c1O`, the growth inhibition in assay [1] (setting [7]) was 66% (inactive); in assay [1] (setting [8]), 99% (active); in assay [1] (at 50.0 µM) it was 99.2% (active); in assay [2] (setting [7]) it was 39% (inactive); in assay [2] (setting [8]), 100% (active); in assay [2] (at 50.0 µM) it was 99.5% (active). Also, the growth inhibition was 39% (inactive) in assay [3] (setting [7]); 100% (active) in assay [3] (setting [8]); 98% (active) in assay [3] (at 50.0 µM); 40% (inactive) in assay [4] (setting [7]); 99% (active) in assay [4] (setting [8]); 99.5% (active) in assay [4] (at 50.0 µM). In addition, the growth inhibition was 56% (inactive) in assay [5] (setting [7]); 100% (active) in assay [5] (setting [8]); 99.5% (active) in assay [5] (at 50.0 µM); 44% (inactive) in assay [6] (setting [7]); 99% (active) in assay [6] (setting [8]); 99.5% (active) in assay [6] (at 50.0 µM).

As to `Nc1ncnc2c1ncn2C1SC(CO)C(O)C1O` (centres undefined), the growth inhibition is 0% (inactive) in assay [1] (setting [7]); 8% (inactive) in assay [1] (setting [8]); 4.35% (inactive) and 13.3% (inactive) and 42.6% (inactive) in assay [1] (at 50.0 µM); -6% (inactive) in assay [2] (setting [7]); 5% (inactive) in assay [2] (setting [8]); 32.3% (inactive) and 4.55% (inactive) and -7.25% (inactive) in assay [2] (at 50.0 µM). For the same compound, the growth inhibition was 0% (inactive) in assay [3] (setting [7]); 7% (inactive) in assay [3] (setting [8]); 3.2% (inactive) and 3.55% (inactive) and 36.1% (inactive) in assay [3] (at 50.0 µM); -4% (inactive) in assay [4] (setting [7]); -4% (inactive) in assay [4] (setting [8]); 11.2% (inactive) and 44.8% (inactive) and 2.35% (inactive) in assay [4] (at 50.0 µM). Further, the growth inhibition in assay [5] (setting [7]) is -3% (inactive); in assay [5] (setting [8]), -7% (inactive); in assay [5] (at 50.0 µM), -21.4% (inactive) and -3.85% (inactive) and -4.3% (inactive); in assay [6] (setting [7]) it was 13% (inactive); in assay [6] (setting [8]) it was 25% (inactive); in assay [6] (at 50.0 µM), 14.7% (inactive) and 4.75% (inactive) and -3.25% (inactive).

Take `NC(=O)NC(=O)C(Cc1ccc(Cl)cc1)c1ccccc1` (centres undefined): the growth inhibition in assay [1] (setting [7]) was -1% (inactive); in assay [1] (setting [8]), 17% (inactive); in assay [1] (at 50.0 µM), -15% (inactive); in assay [2] (setting [7]), -6% (inactive); in assay [2] (setting [8]) it was 8% (inactive); in assay [2] (at 50.0 µM), -13.2% (inactive). For the same compound, the growth inhibition was 1% (inactive) in assay [3] (setting [7]); 7% (inactive) in assay [3] (setting [8]); -5.75% (inactive) in assay [3] (at 50.0 µM); 4% (inactive) in assay [4] (setting [7]); 19% (inactive) in assay [4] (setting [8]); -65.7% (inactive) in assay [4] (at 50.0 µM). The growth inhibition in assay [5] (setting [7]) was 6% (inactive); in assay [5] (setting [8]), 20% (inactive); in assay [5] (at 50.0 µM), -52.6% (inactive); in assay [6] (setting [7]), -13% (inactive); in assay [6] (setting [8]) it was 5% (inactive); in assay [6] (at 50.0 µM) it was 2.15% (inactive).

With `COc1ccc2c(c1)C(Cc1ccc(Oc3ccc(CC4c5cc(OC)ccc5CC[N+]4(C)C)cc3)cc1)[N+](C)(C)CC2` (centres undefined), the growth inhibition in assay [1] (setting [7]) is -12% (inactive); in assay [1] (setting [8]) it was 62% (inactive); in assay [1] (at 50.0 µM), 96.8% (active); in assay [2] (setting [7]), -6% (inactive); in assay [2] (setting [8]), 51% (inactive); in assay [2] (at 50.0 µM), 97.2% (active). Moreover, the growth inhibition in assay [3] (setting [7]) is -7% (inactive); in assay [3] (setting [8]), 91% (active); in assay [3] (at 50.0 µM) it was 99.2% (active); in assay [4] (setting [7]), -4% (inactive); in assay [4] (setting [8]), 54% (inactive); in assay [4] (at 50.0 µM), 72% (active). Also, the growth inhibition in assay [5] (setting [7]) is -3% (inactive); in assay [5] (setting [8]), 82% (active); in assay [5] (at 50.0 µM), 84.7% (active); in assay [6] (setting [7]), -10% (inactive); in assay [6] (setting [8]) it was 95% (active); in assay [6] (at 50.0 µM), 98.8% (active).

As for `CC(C)(C)CC(C)(C)c1ccc(OCCO)cc1`, the growth inhibition was -2% (inactive) in assay [1] (setting [7]); 98% (active) in assay [1] (setting [8]); -22.7% (inactive) and 99.6% (active) in assay [1] (at 50.0 µM); -16% (inactive) in assay [2] (setting [7]); 99% (active) in assay [2] (setting [8]); -11.3% (inactive) and 99.5% (active) in assay [2] (at 50.0 µM). For the same compound, the growth inhibition in assay [3] (setting [7]) is -6% (inactive); in assay [3] (setting [8]), 97% (active); in assay [3] (at 50.0 µM), 25.9% (inactive) and 99.5% (active); in assay [4] (setting [7]) it was -13% (inactive); in assay [4] (setting [8]), 99% (active); in assay [4] (at 50.0 µM) it was -49.5% (inactive) and 99.3% (active). In addition, the growth inhibition is -21% (inactive) in assay [5] (setting [7]); 99% (active) in assay [5] (setting [8]); -40.5% (inactive) and 99.5% (active) in assay [5] (at 50.0 µM); -5% (inactive) in assay [6] (setting [7]); 99% (active) in assay [6] (setting [8]); -27.9% (inactive) and 99.5% (active) in assay [6] (at 50.0 µM).

As to `CCOc1ccc(NC(=O)C(=O)NO)cc1`, the growth inhibition in assay [1] (setting [7]) was 7% (inactive); in assay [1] (setting [8]) it was 73% (active); in assay [1] (at 50.0 µM), 83% (active); in assay [2] (setting [7]) it was -25% (inactive); in assay [2] (setting [8]), 59% (inactive); in assay [2] (at 50.0 µM), 71.8% (active). Moreover, the growth inhibition in assay [3] (setting [7]) is 10% (inactive); in assay [3] (setting [8]), 67% (inactive); in assay [3] (at 50.0 µM), 74% (active); in assay [4] (setting [7]), 6% (inactive); in assay [4] (setting [8]), 26% (inactive); in assay [4] (at 50.0 µM), 52% (inactive). Besides, the growth inhibition in assay [5] (setting [7]) is -8% (inactive); in assay [5] (setting [8]), 85% (active); in assay [5] (at 50.0 µM), 79.5% (active); in assay [6] (setting [7]), -14% (inactive); in assay [6] (setting [8]), 87% (active); in assay [6] (at 50.0 µM), 79.7% (active).
